ChEMBL document CHEMBL3988442, “University of Dundee, Small-Polar-MMV Screening Library” (2021)
“And” between values parts separate entries of the source, which are not always exact repeats. Identical values can stand only once. The campaign covered roughly 34,000 compounds. About 290 (0.85%) showed an effect of 50% or more. The sample holds strong results, similar compounds and a random draw of the others, so the mix is not that of the screen.

Test system: Plasmodium falciparum
Assay: Plasmodium falciparum sporozoite viability assay
Assay type: functional, organism-based
Set-up: scale not given: in the data most compounds retested in dose-response had high values

| SMILES | Percent Effect (10 mM as filed; unlikely as a test dose) | Percent Effect |
| --- | --- | --- |
| O=C(NCc1nn(-c2ccccc2)c2c1CCC2)NCC1COCCO1 (stereo not given) |  | 13.65% |
| CC(C)(C)c1cn2nc(N3CCCC3Cn3cncn3)sc2n1 (stereo not given) | -5.183% and 4.187% and 0.2303% |  |
| COc1ccc(-c2ccc(C3CNCCO3)nc2)cc1.Cl (stereo not given) | 82.18% and 93.08% and 86.88% |  |
| CC(C)(C)n1ncc2c(=O)n(CC(=O)NCc3ccccc3Cl)cnc21 | 89.9% and 78.88% |  |
| CCc1nc(CC(=O)N2CCCCC2Cn2cccn2)cs1 (stereo not given) |  | 3.352% |
| Cc1cc(C)n(C(=O)Cn2nc(C)c(I)c2C)n1 |  | -1.053% |
| CC(C)c1n[nH]c(C(=O)NC(C)c2ccncc2)c1Br (stereo not given) | 40.84% and 49.25% and 43.96% |  |
| O=S(=O)(c1ccccc1)N1CC[C@]2(C[C@@H](OCC3CC3)CO2)C1 |  | -7.967% |
| CCn1ncc2c1CCCC2NCc1cccc2c1OCO2 (stereo not given) | 87.89% and 80.38% and 88.9% |  |
| Cc1ccc(Nc2nccc(C3CCN(CC(N)=O)C3)n2)nc1 (stereo not given) | 101.9% and 103.5% and 87.92% |  |
| c1csc(-c2noc(CN3CCc4c(ncn4C4CC4)C3)n2)c1 | 59.38% and 60.81% |  |
| c1cc(N2CCOCC(Cc3ccc4[nH]ccc4c3)C2)ncn1 (stereo not given) |  | 5.765% |
| NC(=O)C1CN(C(=O)Nc2ccc(SC(F)(F)F)cc2)CCO1 (stereo not given) |  | 26.37% |
| Cc1nn(C)c(N2CCOCC2)c1CNCc1ccc(N(C)C)nc1 | 6.683% and 14.39% and 13.71% |  |
| Cc1cc(C(F)(F)F)n2nc(C3CCN(S(C)(=O)=O)CC3)cc2n1 | -9.274% and -13.96% and -8.495% |  |
| CSc1cc2c(cc1NC(=O)NCc1ccncc1)OCCO2 | -14.95% and -16.58% |  |
| CN1C(=O)[C@H]2CC[C@@H]1CN(Cc1cccc(OCc3ccccn3)c1)C2 | -14.17% and -8.272% |  |
| O=C(Nc1cc(C2CCOCC2)[nH]n1)c1cc[nH]n1 |  | -6.094% |
| Cc1nc2ccccc2nc1CN1CCc2c(nc(C3CC3)n2C)C1 | -9.933% and -2.839% |  |
| CCOC(=O)c1sc2ccsc2c1CNC(=O)CCOC |  | -1.34% |
| COc1ccccc1CNC(Cc1cccs1)c1nc(C)cs1.Cl (stereo not given) |  | -2.216% |
| Cc1cc(C(F)(F)F)nc(C2CCN(C(=O)CO)CC2)n1 |  | -4.597% |
| CCC(=O)N1CCCC1(C)c1nc(C)no1 (stereo not given) |  | 15.01% |
| Cc1cccc(Nc2nccnc2C2CCCN2CC(N)=O)n1 (stereo not given) |  | 7.262% |
| Cc1nc2c(c(NCCc3nccs3)n1)CCN(CC1CC1)CC2 |  | -1.253% |
| Cc1cnn(CC2CCCN2C(=O)c2cc3ccccc3c(=O)[nH]2)c1 (stereo not given) |  | 2.755% |
| Cc1noc(C)c1C(=O)NCc1cccnc1N(C)C |  | 5.354% |
| O=C(O)C(F)(F)F.O=C(O)C(F)(F)F.c1ccc(NCc2cnc3n2CCN(CC2CCOC2)CC3)nc1 (stereo not given) |  | -7.491% |

| SMILES | Percent Effect (10 mM as filed; unlikely as a test dose) | Percent Effect |
| --- | --- | --- |
| Cc1c(-c2cc(C(=O)N3CCc4ncc(Cl)cc4C3)on2)cnn1C |  | 3.017% |
| O=C(CN1CCCC1c1noc(C2CC2)n1)NCCc1ccsc1 (stereo not given) |  | 13.6% |
| c1csc(-c2nc(CN3CCOC(Cn4cncn4)C3)co2)c1 (stereo not given) |  | 15.52% |
| O=C(O)CCNC(=O)N1CCc2c([nH]c3ccc(Cl)cc23)C1 | -34.22% and -28.29% |  |
| Cc1cnccc1-n1nc(C(C)C)nc1CCN(C)S(C)(=O)=O | -20.65% and -22.07% |  |
| CN(C)c1ccc(NC(=O)N2CCCCCC2c2ccncc2)cn1 (stereo not given) | -8.99% and -20.34% and -20.82% |  |
| CC/N=c1\nc(NCC)nc2n1C(O)(Nc1ccc(C)cc1C)CS2 (stereo not given) | 76.89% and 79.52% |  |
| OCC1CCCN1c1cc(NCc2ccccn2)ncn1 (stereo not given) | -21.68% and -23.27% |  |
| Cc1nc[nH]c1CN1CCCC12CCN(c1nc3ccccc3s1)CC2 | 73.34% and 82.13% |  |
| Cc1n[nH]c(C2CN(C(=O)c3cc4c(s3)CCCC4)CCO2)n1 (stereo not given) | 11.47% and -8.902% and 7.352% |  |
| CC(=O)N1CCC(c2cc(C(F)(F)F)nc3nccn23)CC1 |  | 1.841% |
| c1ccc2sc(N3CCOC(Cn4cccn4)C3)nc2c1 (stereo not given) |  | 9.76% |
| Cc1ccc(-n2nnc(C(=O)NCC(F)(F)F)c2C2CC2)cc1 |  | -7.493% |
| CC(=O)Nc1cc(CCC2CCN(C(=O)c3ccccn3)CC2)ccn1 | 2.531% and -14.73% and -5.68% |  |
| COC1CN(C(=O)CC(C)C)CCC(=O)N(C)c2ccccc21 (stereo not given) |  | -36.78% |
| COc1cc(F)c(NCc2nc3ccccc3n2C)cc1OC | 61.41% and 85.71% and 92.05% |  |
| Cc1ccsc1-c1cccc(-c2ccn(CC3CCNC3)n2)c1 (stereo not given) | 75.23% and 72.27% and 75.29% |  |
| CCN(CC)Cc1ccc(C(=O)N2CCCC2Cn2cccn2)o1 (stereo not given) |  | -5.987% |
| CC(CNC(=O)c1cc(N2CCNC2=O)ccc1F)c1ccccc1 (stereo not given) | 35.08% and 63.14% |  |
| CSCCc1nc(C(C)C)nn1-c1ccncc1C | -19.09% and -18.73% |  |
| COc1c(C2CCCN2Cc2noc(C(C)C)n2)c(C)nn1C (stereo not given) |  | 4.307% |
| COc1ccc(C(CO)NC(=O)Nc2cccc(C#N)c2)cc1 (stereo not given) | 6.223% and 12.91% and -11.88% |  |
| Cc1nc(C2CN(C)CCO2)cc(N2CCSCC2)n1 (stereo not given) |  | -0.8223% |
| CC(=O)N1CCC1c1nc(-c2ccc(C)s2)no1 (stereo not given) |  | -4.556% |
| COc1cc(NC(=O)c2ccc(CN3CC[C@H](O)C3)cc2)cc(OC)c1 | 90.3% and 82.4% |  |
| O=C(c1cc(-c2cccnc2)[nH]n1)N1CCCC(c2cnccn2)C1 (stereo not given) |  | 12.79% |
| CC(C)(CO)Nc1cc(-c2ccncc2)ncn1 |  | -5.504% |
